Assay results from the supplement of paper PMC6411743.
± gives the standard deviation of the averaged measurements. Targets with the largest changes are over-represented here; the source holds about 6,200 in all.

Compound: Nc1ncnc2c1ncn2[C@@H]1O[C@H](COP(=O)(O)OP(=O)(O)NP(=O)(O)O)[C@@H](O)[C@H]1O [adenylyl imidodiphosphate]
Assay: NP40-soluble protein abundance relative to vehicle (solubility fold change) (ratio); higher = more soluble protein in presence of AMP-PNP
In short: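 Across three independent experiments, values are fold changes against the detergent-processed vehicle for each replicate, based on vsn-normalised intensities. The samples were Jurkat crude lysate treated with eight concentrations (0.1 to 10 mM) for 10 min at room temperature and then 3 min at 37 °C. Lysate was solubilised with 0.8% NP40 and benzonase, ultracentrifuged, and the supernatant analysed by TMT-labelled LC-MS/MS.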

UniProt P62993, sequence (P62993 whole entry, looked up): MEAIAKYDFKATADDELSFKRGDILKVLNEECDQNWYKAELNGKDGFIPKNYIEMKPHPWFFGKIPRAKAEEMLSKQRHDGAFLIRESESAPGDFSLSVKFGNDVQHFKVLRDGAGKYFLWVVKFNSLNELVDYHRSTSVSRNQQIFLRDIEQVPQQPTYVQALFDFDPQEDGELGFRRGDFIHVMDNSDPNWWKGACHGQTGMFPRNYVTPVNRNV
UniProt Q13094, sequence (Q13094 whole entry): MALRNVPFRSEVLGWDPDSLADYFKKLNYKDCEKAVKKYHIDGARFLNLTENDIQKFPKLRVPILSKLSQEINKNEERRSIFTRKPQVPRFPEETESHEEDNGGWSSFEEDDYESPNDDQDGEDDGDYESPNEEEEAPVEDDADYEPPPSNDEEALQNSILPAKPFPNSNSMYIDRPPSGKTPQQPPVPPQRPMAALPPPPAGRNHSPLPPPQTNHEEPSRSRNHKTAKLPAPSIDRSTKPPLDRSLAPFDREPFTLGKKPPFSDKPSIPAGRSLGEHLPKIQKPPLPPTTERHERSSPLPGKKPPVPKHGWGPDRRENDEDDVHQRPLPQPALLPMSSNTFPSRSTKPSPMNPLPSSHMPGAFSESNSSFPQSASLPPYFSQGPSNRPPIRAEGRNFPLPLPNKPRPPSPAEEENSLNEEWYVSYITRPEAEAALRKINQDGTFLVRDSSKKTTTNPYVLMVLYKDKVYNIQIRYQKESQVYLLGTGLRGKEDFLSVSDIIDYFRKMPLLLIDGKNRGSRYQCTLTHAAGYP
UniProt P53384, sequence (P53384 whole entry): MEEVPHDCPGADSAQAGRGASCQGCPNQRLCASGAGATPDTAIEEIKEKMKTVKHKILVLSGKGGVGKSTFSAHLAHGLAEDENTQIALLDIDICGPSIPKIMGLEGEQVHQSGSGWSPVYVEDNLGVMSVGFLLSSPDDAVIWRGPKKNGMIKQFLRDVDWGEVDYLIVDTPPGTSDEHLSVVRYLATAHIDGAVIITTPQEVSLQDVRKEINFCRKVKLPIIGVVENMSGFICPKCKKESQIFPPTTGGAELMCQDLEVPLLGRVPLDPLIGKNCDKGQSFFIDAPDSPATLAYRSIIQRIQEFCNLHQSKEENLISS
UniProt P01112, sequence (P01112 whole entry, looked up): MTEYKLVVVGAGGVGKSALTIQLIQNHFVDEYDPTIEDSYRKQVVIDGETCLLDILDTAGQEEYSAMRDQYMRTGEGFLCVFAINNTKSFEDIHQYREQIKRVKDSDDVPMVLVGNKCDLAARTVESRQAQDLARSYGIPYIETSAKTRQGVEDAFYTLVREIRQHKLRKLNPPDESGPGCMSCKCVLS
UniProt Q13153, sequence (Q13153 whole entry): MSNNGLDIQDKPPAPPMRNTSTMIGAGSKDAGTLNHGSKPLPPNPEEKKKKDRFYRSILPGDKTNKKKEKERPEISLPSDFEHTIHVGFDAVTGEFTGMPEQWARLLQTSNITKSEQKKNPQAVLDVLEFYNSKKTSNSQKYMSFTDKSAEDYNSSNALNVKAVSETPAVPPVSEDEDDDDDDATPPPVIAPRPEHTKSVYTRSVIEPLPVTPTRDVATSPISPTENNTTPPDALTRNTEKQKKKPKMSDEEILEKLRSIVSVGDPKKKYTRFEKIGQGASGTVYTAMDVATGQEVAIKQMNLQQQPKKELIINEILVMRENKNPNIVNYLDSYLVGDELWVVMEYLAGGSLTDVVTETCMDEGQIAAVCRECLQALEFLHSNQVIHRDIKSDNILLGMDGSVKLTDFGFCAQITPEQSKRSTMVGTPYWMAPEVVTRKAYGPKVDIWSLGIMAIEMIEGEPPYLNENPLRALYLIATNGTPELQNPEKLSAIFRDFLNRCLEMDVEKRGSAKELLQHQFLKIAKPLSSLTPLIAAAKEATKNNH
UniProt Q13163, sequence (Q13163 whole entry): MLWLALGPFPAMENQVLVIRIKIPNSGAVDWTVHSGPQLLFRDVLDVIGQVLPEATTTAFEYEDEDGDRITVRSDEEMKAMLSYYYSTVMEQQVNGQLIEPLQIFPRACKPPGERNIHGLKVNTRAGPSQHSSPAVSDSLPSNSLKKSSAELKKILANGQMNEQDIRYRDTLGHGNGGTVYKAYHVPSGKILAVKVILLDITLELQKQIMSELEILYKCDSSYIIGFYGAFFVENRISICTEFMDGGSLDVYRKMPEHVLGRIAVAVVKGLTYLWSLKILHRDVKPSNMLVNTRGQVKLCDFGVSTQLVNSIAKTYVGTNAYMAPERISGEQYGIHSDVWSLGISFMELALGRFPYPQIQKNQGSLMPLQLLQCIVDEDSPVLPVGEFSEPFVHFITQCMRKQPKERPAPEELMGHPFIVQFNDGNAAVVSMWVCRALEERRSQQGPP
UniProt O75822, sequence (O75822 whole entry): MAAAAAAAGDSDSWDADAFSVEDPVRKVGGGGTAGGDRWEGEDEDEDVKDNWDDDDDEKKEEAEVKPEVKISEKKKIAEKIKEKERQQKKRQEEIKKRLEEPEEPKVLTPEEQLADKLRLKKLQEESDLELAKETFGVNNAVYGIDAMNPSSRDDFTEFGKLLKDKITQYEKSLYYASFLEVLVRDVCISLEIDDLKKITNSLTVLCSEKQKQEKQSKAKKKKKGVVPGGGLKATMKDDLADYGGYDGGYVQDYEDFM
UniProt O75616, sequence (O75616 whole entry): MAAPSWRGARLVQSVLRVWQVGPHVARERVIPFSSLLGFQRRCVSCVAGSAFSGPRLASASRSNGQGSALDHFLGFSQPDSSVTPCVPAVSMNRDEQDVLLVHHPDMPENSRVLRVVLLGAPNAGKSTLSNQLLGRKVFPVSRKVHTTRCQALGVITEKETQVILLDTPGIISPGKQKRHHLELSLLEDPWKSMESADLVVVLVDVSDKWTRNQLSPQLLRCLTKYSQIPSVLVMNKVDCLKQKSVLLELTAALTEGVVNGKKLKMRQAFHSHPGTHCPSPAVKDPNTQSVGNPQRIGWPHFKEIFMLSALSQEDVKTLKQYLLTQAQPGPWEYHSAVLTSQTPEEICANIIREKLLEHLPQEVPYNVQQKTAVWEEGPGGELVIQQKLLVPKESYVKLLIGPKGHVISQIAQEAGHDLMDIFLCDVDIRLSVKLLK
UniProt O75717, sequence (O75717 whole entry): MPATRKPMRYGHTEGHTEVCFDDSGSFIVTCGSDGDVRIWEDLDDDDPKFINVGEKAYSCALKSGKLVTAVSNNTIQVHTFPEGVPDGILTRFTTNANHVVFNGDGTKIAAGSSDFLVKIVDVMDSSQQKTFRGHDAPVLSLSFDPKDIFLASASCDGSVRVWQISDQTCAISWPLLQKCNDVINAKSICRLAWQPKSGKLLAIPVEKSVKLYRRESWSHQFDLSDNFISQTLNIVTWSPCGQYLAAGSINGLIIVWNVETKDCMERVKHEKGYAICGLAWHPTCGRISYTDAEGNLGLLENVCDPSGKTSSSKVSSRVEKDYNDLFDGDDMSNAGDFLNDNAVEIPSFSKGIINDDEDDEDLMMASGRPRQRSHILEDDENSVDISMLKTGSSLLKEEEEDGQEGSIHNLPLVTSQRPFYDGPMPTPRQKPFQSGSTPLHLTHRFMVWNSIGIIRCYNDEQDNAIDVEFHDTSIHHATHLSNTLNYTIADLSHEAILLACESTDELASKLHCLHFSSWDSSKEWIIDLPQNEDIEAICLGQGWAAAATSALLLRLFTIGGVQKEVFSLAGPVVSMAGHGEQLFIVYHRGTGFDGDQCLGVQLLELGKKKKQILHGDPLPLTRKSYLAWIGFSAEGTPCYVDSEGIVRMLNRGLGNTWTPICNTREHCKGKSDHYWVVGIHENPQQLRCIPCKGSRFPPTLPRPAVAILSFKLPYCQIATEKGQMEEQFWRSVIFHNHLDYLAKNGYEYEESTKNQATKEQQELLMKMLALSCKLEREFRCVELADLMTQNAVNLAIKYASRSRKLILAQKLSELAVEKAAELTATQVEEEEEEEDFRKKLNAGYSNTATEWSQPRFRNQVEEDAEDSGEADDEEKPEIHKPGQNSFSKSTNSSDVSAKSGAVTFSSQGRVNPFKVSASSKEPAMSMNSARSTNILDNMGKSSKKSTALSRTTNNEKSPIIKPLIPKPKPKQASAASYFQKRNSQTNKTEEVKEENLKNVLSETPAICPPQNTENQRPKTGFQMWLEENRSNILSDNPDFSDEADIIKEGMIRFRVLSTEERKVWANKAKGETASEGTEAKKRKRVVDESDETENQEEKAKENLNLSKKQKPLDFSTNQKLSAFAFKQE
UniProt Q05519, sequence (Q05519 whole entry): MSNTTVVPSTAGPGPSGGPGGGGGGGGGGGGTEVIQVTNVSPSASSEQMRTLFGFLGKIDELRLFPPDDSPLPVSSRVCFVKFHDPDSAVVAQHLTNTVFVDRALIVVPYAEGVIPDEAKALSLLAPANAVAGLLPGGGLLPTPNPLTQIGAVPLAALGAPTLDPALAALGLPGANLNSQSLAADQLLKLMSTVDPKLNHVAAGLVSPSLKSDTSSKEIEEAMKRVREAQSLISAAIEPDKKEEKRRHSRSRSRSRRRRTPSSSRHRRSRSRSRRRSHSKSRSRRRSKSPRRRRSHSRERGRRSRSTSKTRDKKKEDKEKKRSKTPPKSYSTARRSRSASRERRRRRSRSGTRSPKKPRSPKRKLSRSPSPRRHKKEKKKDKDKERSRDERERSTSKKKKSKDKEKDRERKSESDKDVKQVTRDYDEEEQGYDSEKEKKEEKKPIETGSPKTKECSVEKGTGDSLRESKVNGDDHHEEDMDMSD
UniProt Q13243, sequence (Q13243 whole entry): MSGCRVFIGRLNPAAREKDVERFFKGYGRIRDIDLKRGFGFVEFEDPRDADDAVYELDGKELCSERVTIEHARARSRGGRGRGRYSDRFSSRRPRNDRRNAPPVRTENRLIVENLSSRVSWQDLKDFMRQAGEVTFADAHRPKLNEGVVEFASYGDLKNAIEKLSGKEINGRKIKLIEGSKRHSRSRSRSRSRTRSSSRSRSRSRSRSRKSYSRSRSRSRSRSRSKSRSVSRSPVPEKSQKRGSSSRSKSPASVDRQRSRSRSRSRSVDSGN
UniProt P14927, sequence (P14927 whole entry): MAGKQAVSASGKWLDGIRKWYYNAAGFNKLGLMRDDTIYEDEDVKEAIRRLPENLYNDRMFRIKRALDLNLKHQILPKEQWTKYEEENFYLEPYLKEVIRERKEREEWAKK

Target	NP40-soluble protein abundance (concentration: 1mM)	NP40-soluble protein abundance (concentration: 2mM)	NP40-soluble protein abundance (concentration: 4mM)	NP40-soluble protein abundance (concentration: 6mM)	NP40-soluble protein abundance (concentration: 8mM)	NP40-soluble protein abundance (concentration: 10mM)
IGHMBP2 (UniProt P38935)	1.17 ± 0.014	1.16 ± 0.05	1.22 ± 0.083	1.26 ± 0.086	1.33 ± 0.06	1.42 ± 0.12
UniProt P60866|P60866-2	0.932 ± 0.061	0.906 ± 0.058	0.883 ± 0.13	0.91 ± 0.04	0.889 ± 0.043	0.929 ± 0.13
UniProt Q05519|Q05519-2	1.12 ± 0.031	1.18 ± 0.11	1.21 ± 0.088	1.26 ± 0.049	1.34 ± 0.16	1.51 ± 0.2
UniProt P11388|P11388-2|P11388-3|P11388-4	1.66 ± 0.082	1.72 ± 0.05	1.82 ± 0.16	1.98 ± 0.14	2.04 ± 0.24	2.13 ± 0.27
UniProt P09651-2|P09651	1.04 ± 0.11	1.09 ± 0.075	1.09 ± 0.11	1.14 ± 0.15	1.18 ± 0.15	1.25 ± 0.18
P0DN76|Q01081 (UniProt Q01081+P0DN76)	1.04 ± 0.065	1.06 ± 0.083	1.12 ± 0.05	1.29 ± 0.099	1.47 ± 0.18	1.51 ± 0.18
UniProt P25398	0.934 ± 0.016	0.955 ± 0.044	0.869 ± 0.053	0.872 ± 0.033	0.81 ± 0.054	0.847 ± 0.049
FASN (UniProt P49327)	0.959 ± 0.021	0.874 ± 0.091	0.941 ± 0.026	0.913 ± 0.026	0.917 ± 0.035	0.896 ± 0.036
UniProt P42285	1.006 ± 0.0056	0.982 ± 0.062	1.07 ± 0.033	1.1 ± 0.036	1.14 ± 0.068	1.13 ± 0.089
SURF6 (UniProt O75683)	1.05 ± 0.056	1.12 ± 0.092	1.1 ± 0.057	1.17 ± 0.095	1.14 ± 0.12	1.22 ± 0.088
UniProt Q13163|Q13163-2|Q13163-3|Q13163-4	0.968 ± 0.026	1.01 ± 0.041	1.02 ± 0.057	0.958 ± 0.049	0.933 ± 0.019	0.941 ± 0.022
VPS26A (UniProt O75436)	0.946 ± 0.045	0.861 ± 0.062	0.895 ± 0.019	0.872 ± 0.032	0.931 ± 0.046	0.829 ± 0.02
CSTF1 (UniProt Q05048)	0.9781 ± 0.0088	0.931 ± 0.075	1 ± 0.015	1 ± 0.015	1.069 ± 0.0036	1.02 ± 0.046
CIAO1 (UniProt O76071)	1.02 ± 0.021	0.986 ± 0.024	1.01 ± 0.053	1.01 ± 0.044	1 ± 0.021	0.978 ± 0.028
THOP1 (UniProt P52888)	0.938 ± 0.036	0.884 ± 0.095	0.924 ± 0.021	0.944 ± 0.034	0.942 ± 0.041	0.921 ± 0.028
SSRP1 (UniProt Q08945)	1.05 ± 0.053	1.07 ± 0.03	1.13 ± 0.045	1.35 ± 0.055	1.47 ± 0.058	1.73 ± 0.1
WDHD1 (UniProt O75717)	1.01 ± 0.021	0.996 ± 0.012	0.99 ± 0.015	0.963 ± 0.036	0.953 ± 0.016	0.937 ± 0.014
UniProt Q02078-2|Q02078-4|Q02078-6|Q02078-5	1.0199 ± 0.0007	1.03 ± 0.017	1.023 ± 0.0072	0.98 ± 0.014	0.9784 ± 0.0097	0.98 ± 0.053
PAK1 (UniProt Q13153)	0.989 ± 0.035	1.05 ± 0.046	0.989 ± 0.036	0.981 ± 0.013	0.926 ± 0.032	0.975 ± 0.041
GLRX3 (UniProt O76003)	1.04 ± 0.026	1.02 ± 0.011	0.99 ± 0.027	0.9932 ± 0.0036	0.989 ± 0.031	0.976 ± 0.055
CCNA2 (UniProt P20248)	1.03 ± 0.042	1.07 ± 0.057	1.01 ± 0.033	1.01 ± 0.028	0.975 ± 0.014	1.04 ± 0.071

Target	NP40-soluble protein abundance (concentration: 1mM)	NP40-soluble protein abundance (concentration: 2mM)	NP40-soluble protein abundance (concentration: 4mM)	NP40-soluble protein abundance (concentration: 6mM)	NP40-soluble protein abundance (concentration: 8mM)	NP40-soluble protein abundance (concentration: 10mM)
UniProt O75822|O75822-2	0.876 ± 0.042	0.941 ± 0.07	0.858 ± 0.031	0.949 ± 0.026	0.957 ± 0.029	0.99 ± 0.015
RPS3A (UniProt P61247)	0.96 ± 0.052	0.931 ± 0.044	0.918 ± 0.11	0.895 ± 0.081	0.83 ± 0.057	0.947 ± 0.11
GRB2 (UniProt P62993)	0.985 ± 0.035	0.943 ± 0.046	0.946 ± 0.023	0.972 ± 0.01	0.944 ± 0.037	0.918 ± 0.024
YBX1 (UniProt P67809)	0.986 ± 0.088	1.22 ± 0.36	1.07 ± 0.12	1.23 ± 0.072	1.21 ± 0.031	1.34 ± 0.067
UniProt Q13243	1.1 ± 0.056	1.2 ± 0.091	1.17 ± 0.07	1.19 ± 0.013	1.208 ± 0.0093	1.36 ± 0.12
SLC2A1 (UniProt P11166)	1.015 ± 0.005	0.999 ± 0.042	1.02 ± 0.055	0.998 ± 0.029	1.01 ± 0.032	1.01 ± 0.053
UniProt P53384|P53384-2	0.979 ± 0.025	0.969 ± 0.057	1 ± 0.031	0.982 ± 0.022	0.97 ± 0.014	0.96 ± 0.063
RFX1 (UniProt P22670)	1.04 ± 0.016	1.03 ± 0.015	1.03 ± 0.03	1 ± 0.033	1.01 ± 0.025	0.995 ± 0.02
TXLNA (UniProt P40222)	1.04 ± 0.059	1.17 ± 0.13	1.08 ± 0.14	1.21 ± 0.15	1.35 ± 0.046	1.2 ± 0.2
PYGB (UniProt P11216)	1.06 ± 0.1	1.09 ± 0.15	1.35 ± 0.14	1.43 ± 0.17	1.54 ± 0.24	1.47 ± 0.24
UniProt O96028|O96028-3|O96028-5	1.08 ± 0.034	1.16 ± 0.026	1.23 ± 0.033	1.32 ± 0.044	1.35 ± 0.03	1.47 ± 0.059
LCP2 (UniProt Q13094)	1.02 ± 0.027	1.05 ± 0.053	0.992 ± 0.034	0.98 ± 0.0097	0.955 ± 0.042	0.947 ± 0.061
UniProt P01112	1.06 ± 0.026	1.04 ± 0.016	1.03 ± 0.021	1 ± 0.062	1.06 ± 0.021	1.01 ± 0.025
ERAL1 (UniProt O75616)	0.7647 ± 0.0038	0.6675 ± 0.0031	0.716 ± 0.036	0.681 ± 0.011	0.674 ± 0.062	0.636 ± 0.04
UniProt Q06787|Q06787-3|Q06787-5|Q06787-8|Q06787-9|Q06787-7	1.05 ± 0.04	1.11 ± 0.013	1.1 ± 0.02	1.22 ± 0.066	1.24 ± 0.016	1.36 ± 0.02
SDHB (UniProt P21912)	0.976 ± 0.045	1 ± 0.056	0.987 ± 0.063	1.03 ± 0.079	1.02 ± 0.075	1.04 ± 0.052
UQCRB (UniProt P14927)	0.9813 ± 0.003	1.07 ± 0.082	0.954 ± 0.025	0.969 ± 0.018	0.935 ± 0.0015	0.933 ± 0.023
UniProt O75475|V9GYT7	1.08 ± 0.028	1.21 ± 0.042	1.24 ± 0.056	1.34 ± 0.057	1.34 ± 0.024	1.37 ± 0.023
UniProt P04049|P04049-2	1.03 ± 0.023	1.06 ± 0.037	1.07 ± 0.04	1.05 ± 0.036	1.06 ± 0.033	1.05 ± 0.032
FOXK1 (UniProt P85037)	0.999 ± 0.044	1.06 ± 0.086	1.01 ± 0.014	0.987 ± 0.015	0.9378 ± 0.0057	1.01 ± 0.02
TPM4 (UniProt P67936)	1.21 ± 0.19	1.42 ± 0.15	1.27 ± 0.3	1.35 ± 0.3	1.44 ± 0.047	1.24 ± 0.16
